KB-3-1 tox: kills parental KB-3-1 adenocarcinoma cells. hit rate 1.4% among 400,000. Potency, µM (doses to about 46.1 µM), actives largely listed as cytotoxic. AID 1347075. KB-3-1 viability, CellTiter-Glo ATP luminescence, 72 h; note: % is set by controls: 0 for no effect and ±100 for the full control effect; nearly all actives have a fitted effect of over 60% in size
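Here the drug-naive KB-3-1 line serves as comparator for MDR sub-line selectivity; cells received compound titrations, 72 h at 37 °C, then CellTiter-Glo readout.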
MCF10A rereplic: induces DNA re-replication in MCF 10a normal breast cells; MCF 10A DNA re-replication, Hoechst nuclear intensity, 48 h; Potency, µM (doses to about 46.1 µM), for inactives: at the highest dose activity, positive = re-replication, usual class: activators; hit rate 2.9% among 350,000; AID 624296; note: % of control where 0% means no effect; nearly all actives have a fitted effect of over 50% in size
KB-V1 cytotox: KB-V1 MDR subline cytotoxicity; Potency, µM (top dose mostly 46.1 µM), hits mostly cytotoxic; hit rate 3.4% among 400,000; KB-V1 MDR cells viability, CellTiter-Glo, 72 h; note: % is set by controls: 0 for no effect and ±100 for the full control effect; nearly all actives have a fitted effect of over 60% in size
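Cells of the MDR subline KB-V1 are plated, dosed with compound at multiple concentrations, and incubated 72 h at 37 degrees C; CellTiter-Glo is then added and luminescence read after 10 min.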
PINK1 modulator: PINK1 expression modulation; PINK1 immunofluorescence, high-content cytometry, 24 h; Potency, µM (highest dose often 76.6 µM), without a hit: at the highest dose activation (PINK1 increase), actives largely listed as activators; hit rate 0.2% among 410,000; active = well fitted activation curve with a large enough effect; inconclusive = small, poorly fitted or top-dose-only effect; cell line not stated here; note: % of control where 0% means no effect; nearly all actives have a fitted effect of over 65% in size
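Cells are seeded, rested 12 hours, then given compound at five concentrations or DMSO for 24 hours. After fixation, blocking and antibody staining, PINK1 amount and mitochondrial localization are scored; CCCP serves as control.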
SW480 rerep: DNA re-replication induction in SW480 cells. hit rate 1.8% among 340,000. Potency, µM (series often up to 46.1 µM), inactives show at the highest dose re-replication activation, actives largely listed as activators. AID 624297. SW480 DNA re-replication, Hoechst DNA content imaging, 48 h; note: % of control where 0% means no effect; nearly all actives have a fitted effect of over 55% in size
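Cells (250 per well) received 23 nL compound or DMSO by pin tool and were kept 48 hr at 37 C, 5% CO2. Nuclei were then stained with Hoechst for 40 min and scanned for DNA content.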
PTAP TSG101 blk: blocks PTAP/TSG101 interaction to inhibit HIV-1 budding; 340,000 tested, under 10 active; Fluorescence polarization, FITC-PTAP peptide / Tsg101 binding; Q99816; AID 493005; Potency, µM (doses to about 115 µM), for inactives: top-dose activity change, negative = inhibition, most hits filed as inhibitors; active = well fitted inhibition curve with a large enough effect in the main read-out, with a control signal flat, not every such curve was filed as active; inconclusive = small, poorly fitted or top-dose-only effect, or effect the other way, or a change in a side signal; inactive = no such curve, though single readings can be large or run the other way; note: % of control where 0% means no effect
Target sequence (Q99816 whole entry, looked up): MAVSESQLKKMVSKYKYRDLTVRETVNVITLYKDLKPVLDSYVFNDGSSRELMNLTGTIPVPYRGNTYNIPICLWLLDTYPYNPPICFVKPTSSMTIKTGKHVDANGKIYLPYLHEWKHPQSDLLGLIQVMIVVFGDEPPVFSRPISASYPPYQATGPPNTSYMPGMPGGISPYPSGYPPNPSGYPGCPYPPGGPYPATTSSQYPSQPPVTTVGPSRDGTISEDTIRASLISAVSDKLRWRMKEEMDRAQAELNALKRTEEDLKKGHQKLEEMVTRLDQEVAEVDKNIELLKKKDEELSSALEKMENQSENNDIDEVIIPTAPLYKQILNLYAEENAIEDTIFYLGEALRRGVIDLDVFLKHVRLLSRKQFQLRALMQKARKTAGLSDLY
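Tsg101 binding domain (10 uM final) was mixed with compound and a FITC-labeled PTAP peptide (50 nM final) in HEPES pH 7.5 buffer with NaCl, Tween 20, EDTA and TCEP; fluorescence polarization was read after 20 min at r.t.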
* hit, by the source's call; i = inactive; ? = inconclusive; . = no result shown; [ ] = another dose, or the depositor's remark. The list is not random: actives were taken first. Their share in the collection is about 6.8%. Unless noted, calls come from the whole dose curve; as a rule, active = well fitted curve in the direction sought with a large enough effect; inconclusive = small, poorly fitted or top-dose-only effect, or another doubt; inactive = no such curve, though single readings can be large; an effect the other way counts as inactive or inconclusive. Potency is the fitted concentration of half-maximal effect.

SMILES | KB-3-1 tox | MCF10A rereplic | KB-V1 cytotox | PINK1 modulator | SW480 rerep | PTAP TSG101 blk
NC(=O)N1N=C2/C(=C/c3ccccc3)CCCC2C1c1ccccc1 (stereo not drawn) | ? | 8.2µM* | ? | 3% | 18% | -5%
CCCN(CCC)C(=O)CSc1nc2ccccc2c(=O)n1C1CCCC1 | i | ? | 7.3µM* | -1% | 22% | -15%
CCSc1nc2c(c(=O)n1CC)SC(C)C2 (stereo not drawn) | i | ? | i | 0%[38.3 µM] | 23% | -16%
Oc1c(N=NC(=S)Nc2ccccc2F)c2ccccc2n1Cc1ccccc1Cl | 4.1µM* | 28% | i | 2% | 3% | -5%
CSc1ccccc1NC(=O)COc1ccc(Cl)cc1C | ? | ? | 13µM* | 3% | 8% | 0%
COc1cc(OC)c(OC)cc1CNc1sc2c(c1C(=O)Nc1ccccc1OC)CCC2 | i | . | i | 2% | . | .
O=[N+]([O-])c1cccc(C2NCC(c3ccccc3Cl)c3c2[nH]c2ccccc32)c1 (stereo not drawn) | i | ? | 16µM* | 18% | ? | -1%
O=C(CCCCCNC(=O)c1ccccc1)N/N=C/c1ccco1 | i | 1% | i | 0% | -3% | -8%
CC(C)Cn1cc(NC(=O)NCc2ccc(Cl)cc2)c2ccccc2c1=O | i | . | i | -5% | . | .
COc1ccc(C(=O)/C=C2\C(=O)Nc3ccc(Br)cc32)cc1 | ? | 7.3µM* | ? | -3% | ? | -2%
CC1(C)CC(=O)c2c(nc3ccccc3c2N)C1 | i | 13% | i | -1% | -1% | -8%
O=C1CCC(c2ccccc2)c2ccccc21 (stereo not drawn) | i | -4% | i | 5% | -8% | -6%
O=C(CN1CCN(C(c2ccccc2)c2ccccc2)CC1)N1CCOCC1 | i | 1% | i | -4%[38.3 µM] | 1% | -3%
CC(C)(C)NC(=S)NNC(=O)c1cccc(Br)c1 | ? | -2% | 16µM* | 2% | 2% | -5%
Cc1ccsc1/C=N/Nc1nc(=O)[nH]nc1C | ? | -3% | ? | 5% | 6.5µM* | -10%
CSc1cccc(NC(=O)CC(c2ccc(F)cc2)N2Cc3ccccc3C2=O)c1 (stereo not drawn) | . | . | . | 6% | . | .
COc1cc(C2C(=O)N(C3CCCCC3)CC(=O)N2C2CCCC2)ccc1OC(C)C (stereo not drawn) | . | . | . | 3% | . | .
CC(C)(C)NC(=O)c1cccc(NC(=O)c2ccc3c(c2)C(=O)N(C(C)(C)C)C3=O)c1 | i | ? | ? | 5% | 3% | -4%
CC(CN1CCCCC1)OC(=O)CCc1ccccc1 (stereo not drawn) | ? | 22% | i | 2% | 4% | 4%
COc1ccc(OC)c(C(=O)CN2CCN(S(=O)(=O)c3ccc(Br)cc3)CC2)c1 | i | 23µM* | i | -1% | ? | -3%
O=C(Nc1cc(Cl)ccc1O)c1cc2nc(-c3ccc4c(c3)OCO4)cc(C(F)(F)F)n2n1 | i | . | i | 5% | . | .
COc1cc(C(=O)NCCNc2nc3c(C)c(C)ccc3cc2C#N)cc(OC)c1OC | i | 21µM* | i | 5% | ? | -1%
CCOc1ccccc1N1CCN(C(=O)c2cccc(S(=O)(=O)N3CCOCC3)c2)CC1 | ? | 2% | 23µM* | 1% | -4% | -6%
CCCCCCCCn1c2c(c(=N)c3ccccc31)CCC2 | 3.3µM* | ? | i | 13µM* | 3% | -4%
O=[N+]([O-])c1ccc(S(=O)(=O)c2cccc(C(F)(F)F)c2)nc1 | ? | 5.2µM* | ? | -1% | 4.1µM* | -2%
Cc1oc(-c2ccc(Cl)cc2)nc1CN1CCC(C(=O)NCCCN2CCCC(C)C2)CC1 (stereo not drawn) | ? | 2% | i | -2% | ? | -2%
Cc1ccc(S(=O)(=O)N2CCN(C(=O)COC(=O)CCOc3ccc(C(C)(C)C)cc3)CC2)cc1 | i | 4% | i | 3% | 18µM* | -2%
COc1ccc(N2CCN(C(=O)C3CCN(S(=O)(=O)c4cccc5nonc45)CC3)CC2)cc1 | i | . | i | 2% | . | .
Cc1nc(N2CCCC2)ncc1C(=O)Nc1ccc(F)cc1F | i | . | i | 4% | . | .
CCOc1ccc(NC(=O)CC(C)S(=O)(=O)c2ccc3c(c2)NC(=O)CO3)cc1 (stereo not drawn) | i | 1% | ? | 0% | ? | 1%

Bioassay records as filed in PubChem BioAssay.
